# Screening data deposited in PubChem by National Center for Advancing Translational Sciences (NCATS).
# Luciferase inh: inhibitors of firefly luciferase; Potency, µM (series often up to 57.1 µM), for the others: top-dose activity change, negative = inhibition, hits mostly inhibitors; P08659; purified firefly luciferase, luminescence, 8 min; AID 411; hit rate 2.2% among 72,000; also: potency is read from the fitted curve at half-maximal effect; % is scaled to controls: 0 for no effect and ±100 for the full control effect; nearly all actives have a fitted effect of over 40% in size
# Target sequence (P08659 whole entry, looked up): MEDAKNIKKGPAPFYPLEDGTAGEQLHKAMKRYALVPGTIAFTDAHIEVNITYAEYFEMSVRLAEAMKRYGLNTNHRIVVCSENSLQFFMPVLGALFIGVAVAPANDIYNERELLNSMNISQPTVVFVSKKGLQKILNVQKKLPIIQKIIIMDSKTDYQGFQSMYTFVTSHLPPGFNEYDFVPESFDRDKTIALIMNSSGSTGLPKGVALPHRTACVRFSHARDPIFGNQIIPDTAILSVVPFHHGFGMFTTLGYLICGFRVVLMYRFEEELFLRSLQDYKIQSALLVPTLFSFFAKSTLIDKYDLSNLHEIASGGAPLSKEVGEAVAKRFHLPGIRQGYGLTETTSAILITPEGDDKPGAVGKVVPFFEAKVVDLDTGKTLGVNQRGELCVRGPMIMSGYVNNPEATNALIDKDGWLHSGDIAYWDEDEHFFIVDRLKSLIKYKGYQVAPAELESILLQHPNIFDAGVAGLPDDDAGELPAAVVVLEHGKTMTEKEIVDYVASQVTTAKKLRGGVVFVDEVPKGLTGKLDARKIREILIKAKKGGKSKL
#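 Inhibition of light generation by firefly luciferase from ATP and luciferin was profiled with concentration-response curves per sample, ATP held at 10 uM within the enzyme's linear range. Plates were read by luminescence after an 8-minute ambient incubation.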
# PK Bst: alters activity of Bacillus stearothermophilus pyruvate kinase; purified pyruvate kinase, luminescence ATP production; ribose 5-phosphate activator present at AC10; Potency, µM; hit rate 1.2% among 51,000; in the data active = potency below about 11 µM; inconclusive = mostly about 12 µM to 25 µM;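 the screen sought inhibitors and activators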;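 also: potency is read from the fitted curve at half-maximal effect; scaled between full activation by ribose 5 phosphate and full inhibition by luteolin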
# HBB splice mod: alters splicing of the hemoglobin beta chain. HBB splicing reporter cell assay, activation; EGFP reporter with mutant IVS2-654 intron; response scale: normalised to 500 nM splice-correcting PNA. Potency, µM (top dose mostly 46.1 µM), without a hit: top-dose activation, usual class: activators. hit rate 0.06% among 65,000; also: potency is read from the fitted curve at half-maximal effect; 0% is about no effect
#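 HeLa cells stably expressing EGFP interrupted by mutant beta-globin intron 2 (IVS2-654), 500/well in 2% FCS. Treated with compound for 2 days at 37C. Splicing correction scored as total well GFP intensity (488 nm excitation, 500-520 nm emission); 500 nM antisense PNA served as control.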
# GFP derepression: epigenetic GFP locus derepression in mouse cells | Potency, µM (series often up to 46.1 µM), for inactives: top-dose GFP derepression (activation) | hit rate 0.09% among 68,000 | mouse C127i GFP locus derepression, cytometry, 30 h; also: % of control where 0% means no effect
#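 Murine C127i mammary cells carrying a silenced, stably integrated CMV-driven GFP reporter were treated with compound for 30 hours at 37 C. After PBS washes, GFP-positive cells were counted by laser-scanning microplate cytometry.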
# * = called active by the depositor; i = inactive; ? = inconclusive; . = no result shown; [ ] = dose if it differs, or a comment. The list is not random: actives were taken first. Their share in the collection is about 2.6%. Unless noted, calls follow the shape of the dose curve; as a rule, active = well fitted curve in the direction sought with a large enough effect; inconclusive = small, poorly fitted or top-dose-only effect, or another doubt; inactive = no such curve, though single readings can be large; an effect the other way counts as inactive or inconclusive.
SMILES,Luciferase inh,PK Bst,HBB splice mod,GFP derepression
O=C(Cn1cnc2ccccc2c1=O)NCCC(=O)Nc1ccc2c(c1)OCCO2,1.8%,>57,0.3%,-2.4%
CCCN1Cc2cccc(C(=O)Nc3cc(OC)cc(OC)c3)c2C1=O,-1.9%,>57,-0.3%,0.0%
COC(=O)[C@H](Cc1ccccc1)NC(=O)[C@]1(C)C[C@H]1[C@H](NC(=O)OCc1ccccc1)c1ccccc1,.,.,-0.8%,.
Cc1ccc2nc(-c3ccc(N)cc3)sc2c1S(=O)(=O)O,.,.,1.4%,.
Cc1csc2ncc(C(=O)Nc3ccc4c(c3)OCCO4)c(=O)n12,-17.1%,.,-0.9%,.
O=C(NC1=NC2CCCCC2N1)c1ccccc1 (stereo unspecified),1.26µM*,?,3.7%,0.0%
N#CCCn1c(=O)c(-c2ccc(Cl)cc2)nc2cnc(N3CCNCC3)nc21,-0.5%[11.4 µM],.,3.4%,2.7%[9.22 µM]
COc1cc2cc(C(=O)Nc3ccccc3)c(N)nc2cc1OC,10µM*,i,0.0%[57.5 µM],-2.3%
CN(C(=O)c1ccccc1C(=O)O)C1CC(C)(C)NC(C)(C)C1,1.9%,.,0.7%,.
c1ccc(Nc2nc(-c3cccs3)cs2)nc1,5.01µM*,3.56*,-0.3%[57.5 µM],0.0%
N#C[C@@H](Cc1ccc(O)c(O)c1)C(=O)N1CCc2ccccc21,0.9%,.,0.8%,-1.1%
CSc1ncnc2nc[nH]c12,1.7%,.,-0.2%,.
COCCN1Cc2cccc(C(=O)Nc3cccc(OC)c3)c2C1=O,-4.8%,.,-2.5%,-2.8%
N#CC(C#N)=c1ccc2c(c1)NC1(CCCCC1)N=2,7.94µM*,.,0.3%[57.5 µM],-2.2%
CCC1CCc2c(sc(NC(=O)c3ccoc3C)c2C(N)=O)C1 (stereo unspecified),12.6µM*,.,-1.6%,-2.6%
CC(=O)OC[C@@H]1O[C@H](C/C=N\O[C@@H](C)CN2CCCCc3nc(C)c(C)cc32)C=C[C@@H]1OC(C)=O,-0.1%[11.4 µM],.,0.0%[9.22 µM],.
CCc1cc2c(c(CC)n1)CCC(=O)N2Cc1ccc(-c2ccccc2-c2nn[nH]n2)cc1,15.8µM*,.,.,-1.4%
O=C(c1cc(-c2ccc(Cl)c(Cl)c2)on1)N1CCCC1,-3.8%,.,1.0%,-4.5%
Cc1nnc(SCc2nnc(-c3ccc(Cl)cc3)o2)n1-c1ccccc1,-1.2%,7.53*,-1.5%,-0.1%
CCC(C)(C)NC(=O)C(OC(=O)c1cc2sccc2n1C)c1ccc(OC)cc1 (stereo unspecified),2.4%,>57,.,0.0%
CCOc1ccc(C(=O)Nc2cc(C)on2)cc1,10µM*,.,0.2%[9.22 µM],-0.1%
Cc1noc(C)c1C(=O)N1CCC2(CCN(Cc3nccs3)CC2)CC1,0.7%[11.4 µM],.,1.3%,4.6%[9.22 µM]
O=C1N=C(N2CCOCC2)S/C1=C1\C(=O)N(Cc2ccccc2)c2ccc(Br)cc21,-4.6%,>57,-0.3%[57.5 µM],-2.2%
O=C(O)CCC(=O)c1ccc2c(c1)OCCO2,-6.2%,.,0.5%,.
CC(O)c1nc2ccccc2n1Cc1nnc(-c2ccc(Cl)cc2)o1 (stereo unspecified),-9.1%,2.52*,0.2%[57.5 µM],3.9%
SMILES,Luciferase inh,PK Bst,HBB splice mod,GFP derepression
Cc1cc(N)n2ncc(-c3ccccc3)c2n1,25.1µM*,4.76*,.,-4.6%
CCOc1cccc(-c2nc3cc(C)ccc3o2)c1,7.94µM*,.,-0.6%[9.22 µM],-2.2%
CCOc1ccc2nc(NC(=O)COC)sc2c1,20µM*,i,-2.4%,2.5%
O=C(Nc1cccc(-c2cn3ccccc3n2)c1)c1cnccn1,3.98µM*,.,.,0.5%
COc1ccc(-n2c(=O)c(-c3cccs3)nc3cnc(Nc4cccc(OC)c4)nc32)cc1,0.2%[11.4 µM],.,10µM*,3.16µM*
O=C(CCCN=C1NS(=O)(=O)c2ccccc21)OCC(=O)N1CCc2ccccc21,31.6µM*,>57,-0.3%,0.1%
COc1cc(C(=O)NCCC2=CCCCC2)cc(OC)c1OC,1.3%,.,2.0%[0.0738 µM],-1.5%
CC(C)(C)n1ncc2c(=O)n(CC(=O)NCc3ccc(F)cc3)cnc21,20µM*,.,0.0%,-1.5%
N=C1C(c2nc3ccccc3[nH]2)=C(O)CN1c1ccccc1,-8.6%,.,-0.6%,2.0%
O=C(Nc1ccc(F)cc1)c1cccc2c1C(=O)N(Cc1ccccn1)C2,-2.6%,10.7*,1.1%,6.9%
CN1CCN(c2cc(-c3ccoc3)ncn2)CC1,-0.5%[2.29 µM],.,-2.2%,0.0%[9.22 µM]
COc1cccc(-c2cc(=O)c3cc(O)ccc3o2)c1,-11.6%[11.4 µM],.,.,-2.4%[9.22 µM]
COc1ccc(Nc2cc(C)nc(N3CCOCC3)n2)cc1,-3.1%,1.52*,3.1%[0.369 µM],-0.5%
Cn1c(-c2ccc(Br)o2)nc2cc(Br)ccc21,6.31µM*,.,1.3%[0.369 µM],2.1%
CC(C)[C@@H](CC(=O)N[C@@H]1CCCC[C@H]1C(=O)N[C@H](CC(=O)N[C@@H](CCC(=O)O)CC(=O)O)Cc1ccccc1)NC(=O)C[C@H](Cc1ccccc1)NC(=O)[C@@H]1CCCC[C@H]1N,.,.,0.7%,.
CNc1cc(C)nc(-n2nc(C)cc2C)n1,-9.3%,>57,3.6%[0.369 µM],?
CCN1CCN(Cc2ccc(NC(=O)Nc3ccccc3)cc2)CC1,12.6µM*,.,0.1%,3.4%
CC[C@H](C)C(=O)O[C@@H]1CCC=C2C=C[C@H](C)[C@@H](CC[C@H]3C[C@@H](O)CC(=O)O3)[C@H]21,-1.1%,.,1.6%,-2.4%
CCOC(=O)c1cnc2c(-c3ccccc3)cnn2c1N,2.51µM*,2.31*,.,-2.3%
COCCNC(=O)c1noc2c1CCc1cc(OC)ccc1-2,12.6µM*,.,-0.1%,1.8%
CC(=O)c1c(C)[nH]c(C(=O)Nc2ccc(C)cn2)c1C,2.51µM*,4.36*,0.7%,2.9%
Cc1cc(C(=O)NCCC2=CCCCC2)c(C)o1,15.8µM*,.,4.2%,6.5%
Clc1ccccc1-c1nc(-c2cccnc2)no1,12.6µM*,?,-0.4%,-0.1%
Cn1cc(C(=O)c2ccccc2)cc1-c1nc2ccccc2n1C,-0.8%,>57,-0.1%,3.7%
Nc1ncnc2c1ncn2[C@@H]1O[C@@H](CO)[C@H](O)[C@@H]1O,-0.5%,.,0.8%,-2.2%
SMILES,Luciferase inh,PK Bst,HBB splice mod,GFP derepression
CCCc1ccc(-c2ccc(F)c(N)c2)nc1,2µM*,.,0.1%[9.22 µM],-2.2%
c1ccc2nc(-c3nc4ccccc4o3)ccc2c1,1.26µM*,1.48*,-0.3%,0.0%
Brc1ccc(-c2nc(-c3ccccn3)no2)o1,3.16µM*,.,-1.8%,0.0%
[Cl][In]([Cl])[Cl],.,.,0.1%,.
CCCN[C@@H](C)C(=O)Nc1c(C)csc1C(=O)OC,3.5%[25.5 µM],.,-0.3%[20.6 µM],0.0%[20.6 µM]
O=S(=O)(c1ccc(N2CCCC2)cc1)C(F)(F)F,-3.7%,>57,0.9%,6.5%
CCCCC,.,.,1.0%,.
O=C(c1ccco1)n1c(=S)nc2ccccn21,5.01µM*,?,1.4%[57.5 µM],3.7%
CCc1ccc(N2C(=O)c3sc4nnc(C)c(=O)n4c3C2=O)cc1,-3.2%,.,-1.4%,10µM*
COc1cccc(CNc2ccc3c(c2)ncn3C(C)C)c1OC,12.6µM*,.,-0.8%,.
COc1nc(C)ccc1-c1noc(-c2ccccn2)n1,?,i,7.3%,6.5%
COCCN1Cc2cccc(C(=O)Nc3ccc(C)c(C)c3)c2C1=O,25.1µM*,.,-2.4%,2.8%
